Most compounds without a hit are left out; they make up all but 3.1% or so of the library.
Rin1 Abl inh: inhibitors of Rin1-Abl protein binding, primary screen, biochemical, TR-FRET. AID 588664, 2011. 360,000 compounds, 0.4% hits. inhibition, % at 7.35 µM. Tyrosine-protein kinase ABL1 (Homo sapiens) + Ras and Rab interactor 1 (Homo sapiens), …; in the data active = inhibition above about 5%, passing the limit was not always enough
PAFAH1B3 inh: PAFAH1B3 enzyme inhibitors, primary screen, biochemical, fluorescence polarization, human. 340,000 compounds, 0.28% hits. AID 492972, 2010. inhibition, % at 3.39 µM. recombinant PAFAH1B3, FP-rhodamine probe;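 active = inhibition above the screen-wide average of all tested compounds plus 3 SD, cut at about 25% in these data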;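 note: 0% = enzyme with DMSO only and 100% = wells lacking PAFAH1B3 protein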
pPAFAH inh: pPAFAH enzyme inhibitors, primary screen, biochemical, fluorescence polarization, human | Platelet-activating factor acetylhydrolase (Homo sapiens), Q13093 | 330,000 compounds, 1.5% hits | inhibition, % at 3.39 µM | recombinant pPAFAH, FP-rhodamine probe fluorescence polarization;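 active = inhibition above the mean inhibition across the screen plus 3 SD, cut at about 25% in these data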;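 note: inhibitors block binding of the rhodamine activity-based probe so polarization drops; 0% = enzyme with DMSO and 100% = wells lacking pPAFAH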
eLon inh: inhibitors of E. coli Lon protease, primary screen, biochemical, fluorescence polarization; purified E. coli Lon protease; inhibition, % at 7.94 µM; 360,000 compounds, 0.42% hits; AID 602123, 2011; in the data active = inhibition above about 13%, passing the limit was not always enough;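 note: 0% = enzyme with probe and DMSO and 100% = no enzyme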
Target sequence (P0A9M0 whole entry, looked up): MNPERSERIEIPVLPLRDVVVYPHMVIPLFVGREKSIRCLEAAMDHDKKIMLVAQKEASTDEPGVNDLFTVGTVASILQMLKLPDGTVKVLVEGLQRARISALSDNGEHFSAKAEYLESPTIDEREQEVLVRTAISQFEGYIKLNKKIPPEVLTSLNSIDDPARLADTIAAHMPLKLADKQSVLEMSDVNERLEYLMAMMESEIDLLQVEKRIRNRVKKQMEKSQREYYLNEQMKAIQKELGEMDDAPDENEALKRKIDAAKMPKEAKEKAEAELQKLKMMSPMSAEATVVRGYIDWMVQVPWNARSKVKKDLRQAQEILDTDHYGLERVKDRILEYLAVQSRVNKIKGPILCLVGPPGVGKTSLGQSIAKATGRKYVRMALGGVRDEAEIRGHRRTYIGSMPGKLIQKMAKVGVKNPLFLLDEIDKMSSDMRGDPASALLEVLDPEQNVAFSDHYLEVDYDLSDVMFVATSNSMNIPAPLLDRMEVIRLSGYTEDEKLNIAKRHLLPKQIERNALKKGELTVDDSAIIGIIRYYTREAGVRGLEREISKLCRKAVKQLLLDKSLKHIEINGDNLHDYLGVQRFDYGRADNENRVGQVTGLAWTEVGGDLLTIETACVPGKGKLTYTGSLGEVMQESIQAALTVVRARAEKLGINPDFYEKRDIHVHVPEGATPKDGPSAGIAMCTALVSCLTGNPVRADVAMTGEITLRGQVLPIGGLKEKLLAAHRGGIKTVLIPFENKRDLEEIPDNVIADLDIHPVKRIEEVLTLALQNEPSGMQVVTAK
PAFAH2 inh: PAFAH2 enzyme inhibitors, primary screen, biochemical, fluorescence polarization, human; inhibition, % at 3.39 µM; Platelet-activating factor acetylhydrolase 2, cytoplasmic (Homo sapiens), Q99487; recombinant PAFAH2, FP-rhodamine activity probe; AID 492956, 2010; 340,000 compounds, 0.99% hits;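 active = inhibition above the mean over all tested compounds plus 3 SD, cut at about 30% in these data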;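 note: inhibitors block probe labeling of enzyme so polarization drops; 0% = enzyme with DMSO and 100% = wells lacking PAFAH2 protein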
PAFAH1B2 inh: PAFAH1B2 enzyme inhibitors, primary screen, biochemical, fluorescence polarization, human | Platelet-activating factor acetylhydrolase IB subunit alpha2 (Homo sapiens), P68402 | recombinant PAFAH1B2, FP-rhodamine activity probe | inhibition, % at 3.39 µM | 340,000 compounds, 1.2% hits | AID 492953, 2010;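 active = inhibition above the mean of all tested compounds plus 3 SD, cut at about 24% in these data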;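 note: 0% = enzyme with DMSO and 100% = wells lacking PAFAH1B2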
pPAFAH FP conf: pPAFAH (PLA2G7) enzyme inhibitors, confirmation, biochemical, fluorescence polarization, human; shares compounds with pPAFAH inh; inhibition, % at 3.39 µM; recombinant pPAFAH, FP-Rh probe fluorescence polarization; 2,300 compounds, 72% hits;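 active = mean inhibition of the triplicate above the hit cutoff set for the earlier primary screen, cut at about 25% in these data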;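 note: 0% = enzyme with DMSO and 100% = wells lacking pPAFAH enzyme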
* = called active by the depositor; . = no result given.

SMILES | Rin1 Abl inh | PAFAH1B3 inh | pPAFAH inh | eLon inh | PAFAH2 inh | PAFAH1B2 inh | pPAFAH FP conf
COc1ccc(S(=O)(=O)N2CCOCC2)cc1NC(=O)CCCSc1ccccc1 | -3.1 | . | . | -11.6 | . | . | .
COC1=CC(=O)C(O)=C(CCCCCCC/C=C/CCCCCCCC2=C(O)C(=O)C=C(OC)C2=O)C1=O | 0.4 | 41.3* | 95.0* | 1.2 | 101.2* | 94.2* | 95.4*
COc1ccc(NC(=O)c2cc(C3CCCCN3C(=O)c3cc(C(C)(C)C)nn3C)on2)c(C)c1 (stereo unspecified) | 3.2 | . | . | -4.5 | . | . | .
CS(=O)(=O)c1ccc(Cl)c(C(=O)Nc2ccc3nc(N4CCOCC4)sc3c2)c1 | 1.1 | 3.9 | 4.7 | -14.9 | -3.1 | 2.7 | .
CCCC(c1nnnn1CC1CCCO1)N1CCN(c2cc(Cl)ccc2C)CC1 (stereo unspecified) | 0.3 | 3.6 | -0.9 | 0.0 | 0.4 | -1.3 | .
Cc1cccc(NS(=O)(=O)c2ccc(C)c(NS(=O)(=O)c3cccs3)c2)c1 | -0.4 | 0.9 | . | -17.5 | 14.5 | 4.3 | .
Cc1ccc(N2C(=O)CC(Cc3cc(C)cc(C)c3)C2=O)cc1 (stereo unspecified) | 2.0 | 0.0 | 49.9* | -2.5 | -5.9 | 3.3 | 4.7
O=C1CCCC(O)=C1N=Nc1c(Cl)cc(C(F)(F)F)cc1Cl | 5.3 | 36.8* | 39.3* | 0.5 | 64.4* | 35.2* | 11.0
CCOC(=O)C1=C(C)N(C[C@@H]2CC[C@@H](Cc3ccc(-c4ccccc4)cc3)O2)C(=O)NC1c1ccc(SCc2ccco2)c([N+](=O)[O-])c1 (stereo partly specified) | -2.6 | 0.0 | 56.1* | -7.6 | 4.6 | 1.0 | 24.9*
O=[N+]([O-])c1ccc(SCCc2ccccn2)cc1 | 1.1 | 5.6 | -1.9 | 1.5 | 1.8 | 8.6 | .
O=C(CCCSc1ccc(Cl)cc1)Nc1cc(S(=O)(=O)N2CCOCC2)ccc1O | -0.2 | 1.7 | 90.9* | -6.1 | 78.7* | 62.9* | 88.5*
CCn1c(SCc2nc3sc(C(=O)O)c(C)c3c(=O)[nH]2)nc2ccccc21 | 2.3 | 43.4* | 48.2* | -41.8 | 15.7 | 11.9 | 47.2*
Cc1cc(C)cc(Nc2cc(=O)n(C3CCCCC3)c(=O)[nH]2)c1 | 0.8 | 8.8 | -3.7 | 3.9 | 1.5 | -3.4 | .
Cn1c(=O)c2c(nc(NCc3ccccc3)n2C)n(C)c1=O | 1.8 | -0.8 | 5.1 | 1.4 | -10.9 | -0.3 | .
O=C1NC(=O)C(c2ccccc2[N+](=O)[O-])=C1Nc1ccc(O)c(Cl)c1 | 1.1 | 8.0 | 44.5* | 9.3 | 11.7 | -0.2 | 6.1
Cc1c(C#N)c(N)nc2c3c(sc12)NC(=O)CC3c1ccc(Cl)cc1 (stereo unspecified) | -6.8 | 3.3 | 7.2 | -4.8 | 1.9 | 6.3 | .
Cc1cc(NC(=O)c2ccc(NC(=O)C(C)C)cc2)no1 | 4.5 | 2.8 | 40.8* | -1.2 | 3.7 | 4.4 | 4.3
CC(=O)NC(C)(CC(=O)c1ccccc1)c1ccccc1 (stereo unspecified) | -3.9 | 2.9 | 0.6 | -2.6 | 5.3 | 5.3 | .
N#CC(C#N)=C(N)/C(C#N)=C/c1cc(O)c(O)c(O)c1 | -1.0 | 38.7* | 38.9* | 8.6 | 35.4* | 33.5* | 59.9*
Cc1c(NS(=O)(=O)c2cc(C(=O)NCCN(C)C)ccc2Cl)c(=O)n(-c2ccccc2)n1C | 3.7 | 5.3 | 51.5* | -7.5 | 1.6 | 2.5 | -6.7
COc1ccc(CN(C)Cc2c(O)ccc3cc(Br)ccc23)cc1OC | 1.0 | 5.4 | 3.4 | 5.7 | -4.4 | 20.3 | .
Cc1ccnc(Nc2nc(-c3ccc(O)c(O)c3)cs2)c1 | 5.0 | 18.2 | 40.5* | 10.8 | -7.9 | 3.4 | 29.6*
CCCC(=O)Nc1nc(C)c(-c2csc(Nc3ccccc3C)n2)s1 | 1.7 | 0.6 | 10.5 | -11.1 | 6.4 | -5.8 | .
Oc1c(Br)cc(Br)cc1CNc1cccc2cccnc12 | 3.6 | 28.0* | 60.6* | -10.7 | 24.4 | 16.9 | 24.5
Cc1c(C(=O)NCc2ccc(F)cc2)sc(=O)n1Cc1ccccc1 | -0.8 | . | . | 0.4 | . | . | .
SMILES | Rin1 Abl inh | PAFAH1B3 inh | pPAFAH inh | eLon inh | PAFAH2 inh | PAFAH1B2 inh | pPAFAH FP conf
C=CCNC(=O)c1c[nH]c2ccc(S(=O)(=O)N(C)c3ccc(OCC)cc3)cc2c1=O | 2.3 | 2.0 | -1.0 | 6.3 | -4.9 | 5.0 | .
O=C(Nc1nnc([C@H]2C[C@H](O)[C@@H](CO)O2)s1)c1cccc(OC(F)(F)F)c1 | -5.8 | . | . | -10.8 | . | . | .
COC(=O)c1[nH]c2cc(OC)ccc2c1NC(=O)CCN1CCCCC1 | -3.7 | -2.2 | 39.4* | -7.2 | 0.8 | 1.1 | 8.8
C/C(CC(=O)Nc1ccc2c(c1)OCCO2)=N\NC(=O)COc1ccc(Cl)c(C)c1 | 0.5 | 11.9 | 2.7 | 1.3 | 23.3 | 2.5 | .
CCn1c(CC(=O)Nc2ccc(F)cc2)nnc1SCC(=O)N1CCOCC1 | -3.7 | 5.1 | 4.2 | 1.6 | -1.6 | 10.2 | .
CCOc1ccc(CCNc2nc3ccc(C)cc3n3cnnc23)cc1OCC | 0.8 | 2.9 | 2.7 | -6.0 | 4.4 | 4.4 | .
NC(=O)C1CCN(CC(=O)NC(=O)NC2CCCC2)CC1 | 0.1 | -0.3 | 1.7 | 0.5 | 8.1 | 0.1 | .
Nc1ccc(N2CCN(CCCCN3C(=O)C4CCCN4C3=O)CC2)cc1 (stereo unspecified) | -12.3 | 4.6 | 70.0* | -2.5 | 6.2 | 0.3 | 12.7
COCCNC(=O)C1(C)CCCN(C(=O)c2cc(C)on2)C1 (stereo unspecified) | -2.8 | . | . | -4.0 | . | . | .
Cc1cc(C)n2c(SC/C(O)=C(\C#N)c3nc4ccccc4[nH]3)nnc2n1 | 5.3 | 3.8 | 34.6* | -8.2 | 9.2 | 5.4 | 23.6
CCCNc1c(F)c(F)c2c(C)c3ccccc3nc2c1F | -0.9 | 11.5 | 34.8* | 59.9* | 19.6 | 6.2 | 19.7
CCN(CC)S(=O)(=O)c1ccc(C(=O)NNC(=O)c2csc(N3CCOCC3)n2)cc1 | 1.4 | 13.3 | 48.2* | -3.2 | 5.0 | -1.4 | 5.0
Cc1cc(C)n(-c2ccc(C(=O)OCC(=O)c3ccc(Br)s3)cc2)n1 | -14.5 | 4.1 | 35.9* | -2.3 | 50.0* | 2.1 | 27.0*
COc1ccc(S(=O)(=O)Nc2c(C)n(C)n(-c3ccccc3)c2=O)c(Cl)c1Cl | -1.8 | -2.5 | 62.1* | -2.1 | -2.8 | 3.1 | 5.5
Cc1csc(=Nc2ccc(S(=O)(=O)N3CCOCC3)cc2)n1Cc1ccco1 | 2.1 | 6.9 | 46.2* | -10.8 | -2.0 | 2.8 | 9.9
Cc1cc(C(=O)N/N=C/c2ccc([N+](=O)[O-])o2)c(C)o1 | -2.5 | 8.3 | 41.6* | -0.6 | 1.2 | -1.2 | 6.7
COc1ccccc1Nc1nc(-c2sc(NC(=O)c3ccccc3)nc2C)cs1 | -0.9 | -2.8 | 5.1 | -21.3 | -8.8 | -0.2 | .
COc1ccc(Br)cc1/C=c1\sc2nc(-c3ccco3)nn2c1=O | 0.5 | -5.1 | 44.2* | -20.9 | 0.0 | -6.2 | 20.0

Source: PubChem BioAssay (The Scripps Research Institute Molecular Screening Center)
